# Assays:
# Assay in all cases: DAPPL (digital affinity profiling via proximity ligation, sequencing); 10 mM Tris-HCl pH 7.5, 50 mM NaCl, 1 mM DTT, 4% glycerol, room temperature, 30 min; GST-TFs on glutathione beads, 16-mer random dsDNA library, 0.1% formaldehyde crosslink after washing; high values mean tight binding
# [1] = molecular target: T1, FEV (Homo sapiens, UniProt Q99581 1-238); settings: protein: recombinant; tags: N-terminal GST; dsDNA, one strand shown
# T1 sequence: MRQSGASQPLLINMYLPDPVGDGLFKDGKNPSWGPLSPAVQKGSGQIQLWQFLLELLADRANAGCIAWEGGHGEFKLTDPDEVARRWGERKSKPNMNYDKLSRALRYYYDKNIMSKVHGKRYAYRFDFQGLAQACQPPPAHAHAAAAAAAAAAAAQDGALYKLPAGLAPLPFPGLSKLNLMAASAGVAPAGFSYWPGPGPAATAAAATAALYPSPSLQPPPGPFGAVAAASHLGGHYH
# Summary of the method: (§1)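 Pools of DNA-barcoded human transcription factors, expressed in yeast as GST fusions on glutathione beads and combined with a tag-only sample, were incubated with 200 nmole of a 16-mer random double-stranded DNA library. Incubation took 30 min at room temperature in Tris/NaCl/DTT/glycerol buffer and was followed by washing, 0.1% formaldehyde crosslinking, proximity ligation (BsaI/T4 ligase, 1 h, 37 °C), PCR amplification and sequencing on an Illumina NextSeq500. Binding signal is the ratio of a hexamer's read frequency for a factor to its frequency for the tag-only sample.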
# [2] = molecular target: ETV5 (Homo sapiens, UniProt P41161 1-510); settings: protein: recombinant; tags: N-terminal GST; dsDNA, one strand shown
# Sequence of ETV5 (P41161 whole entry): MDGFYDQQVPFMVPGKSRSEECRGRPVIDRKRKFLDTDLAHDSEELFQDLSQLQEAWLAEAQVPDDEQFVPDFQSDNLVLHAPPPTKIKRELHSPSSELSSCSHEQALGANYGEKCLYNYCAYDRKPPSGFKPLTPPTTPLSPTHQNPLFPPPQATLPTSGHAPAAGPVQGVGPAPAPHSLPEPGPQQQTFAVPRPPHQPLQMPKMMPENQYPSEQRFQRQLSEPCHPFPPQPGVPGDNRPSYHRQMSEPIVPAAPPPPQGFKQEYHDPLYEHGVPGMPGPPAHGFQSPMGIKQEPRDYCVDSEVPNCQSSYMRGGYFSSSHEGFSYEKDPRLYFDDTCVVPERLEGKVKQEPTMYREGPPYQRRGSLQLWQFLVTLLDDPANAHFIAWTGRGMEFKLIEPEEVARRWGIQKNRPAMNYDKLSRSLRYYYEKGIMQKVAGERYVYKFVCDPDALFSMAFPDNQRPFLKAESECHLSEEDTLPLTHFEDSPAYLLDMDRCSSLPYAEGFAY
# Summary of the method: as §1
# [3] = molecular target: HSF1 (Homo sapiens, UniProt Q00613 1-529); settings: protein: recombinant; tags: N-terminal GST; chain copies: 3; dsDNA, one strand shown
# Sequence of HSF1 (Q00613 whole entry): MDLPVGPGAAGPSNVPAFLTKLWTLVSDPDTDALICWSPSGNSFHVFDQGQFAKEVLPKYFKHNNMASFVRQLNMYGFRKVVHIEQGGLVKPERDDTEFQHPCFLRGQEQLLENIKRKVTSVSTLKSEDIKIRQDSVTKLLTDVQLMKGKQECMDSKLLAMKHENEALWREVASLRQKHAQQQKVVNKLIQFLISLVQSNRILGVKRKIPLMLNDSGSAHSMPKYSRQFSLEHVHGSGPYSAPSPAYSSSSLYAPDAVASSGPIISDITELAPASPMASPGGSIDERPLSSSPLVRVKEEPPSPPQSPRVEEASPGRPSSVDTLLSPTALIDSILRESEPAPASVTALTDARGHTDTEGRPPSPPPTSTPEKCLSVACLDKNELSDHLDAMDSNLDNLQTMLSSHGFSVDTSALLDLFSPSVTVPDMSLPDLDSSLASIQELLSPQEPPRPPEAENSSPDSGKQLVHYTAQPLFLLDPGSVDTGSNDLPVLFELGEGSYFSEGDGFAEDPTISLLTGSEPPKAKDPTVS
# Summary of the method: as §1
# [4] = molecular target: T2, SPIC (Homo sapiens, UniProt Q8N5J4 1-248); settings: protein: recombinant; tags: N-terminal GST; dsDNA, one strand shown
# T2 sequence: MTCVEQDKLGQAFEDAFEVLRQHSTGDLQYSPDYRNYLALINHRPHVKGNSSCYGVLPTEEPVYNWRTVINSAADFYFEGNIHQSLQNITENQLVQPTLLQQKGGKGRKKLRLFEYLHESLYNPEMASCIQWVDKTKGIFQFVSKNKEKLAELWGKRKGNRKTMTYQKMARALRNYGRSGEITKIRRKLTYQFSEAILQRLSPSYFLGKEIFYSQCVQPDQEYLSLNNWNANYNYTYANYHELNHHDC
# Summary of the method: as §1
# [5] = molecular target: ELF4 (Homo sapiens, UniProt Q99607 1-663); settings: protein: recombinant; tags: N-terminal GST; dsDNA, one strand shown
# Sequence of ELF4 (Q99607 whole entry): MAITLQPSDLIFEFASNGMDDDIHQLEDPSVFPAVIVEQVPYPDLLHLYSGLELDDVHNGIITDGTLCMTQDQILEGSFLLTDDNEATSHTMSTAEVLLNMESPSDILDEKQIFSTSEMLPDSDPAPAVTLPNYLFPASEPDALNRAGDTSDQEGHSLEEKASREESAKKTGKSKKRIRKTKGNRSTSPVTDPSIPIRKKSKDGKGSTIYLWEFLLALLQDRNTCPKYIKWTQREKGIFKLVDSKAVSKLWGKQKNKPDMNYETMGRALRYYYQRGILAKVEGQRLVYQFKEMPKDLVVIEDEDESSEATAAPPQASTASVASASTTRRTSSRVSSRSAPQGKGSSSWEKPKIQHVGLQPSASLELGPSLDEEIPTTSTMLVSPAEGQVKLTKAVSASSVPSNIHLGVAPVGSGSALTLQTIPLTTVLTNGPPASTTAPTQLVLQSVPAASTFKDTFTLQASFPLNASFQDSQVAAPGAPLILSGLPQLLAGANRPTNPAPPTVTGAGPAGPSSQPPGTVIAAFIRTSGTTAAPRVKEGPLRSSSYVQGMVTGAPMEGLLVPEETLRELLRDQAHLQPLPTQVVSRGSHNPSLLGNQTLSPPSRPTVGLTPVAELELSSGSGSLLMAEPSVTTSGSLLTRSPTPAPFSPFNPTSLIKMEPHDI
# Summary of the method: as §1
# [6] = molecular target: T3, ELK4 (Homo sapiens, UniProt P28324-2 1-405); settings: protein: recombinant; tags: N-terminal GST; dsDNA, one strand shown
# T3 sequence: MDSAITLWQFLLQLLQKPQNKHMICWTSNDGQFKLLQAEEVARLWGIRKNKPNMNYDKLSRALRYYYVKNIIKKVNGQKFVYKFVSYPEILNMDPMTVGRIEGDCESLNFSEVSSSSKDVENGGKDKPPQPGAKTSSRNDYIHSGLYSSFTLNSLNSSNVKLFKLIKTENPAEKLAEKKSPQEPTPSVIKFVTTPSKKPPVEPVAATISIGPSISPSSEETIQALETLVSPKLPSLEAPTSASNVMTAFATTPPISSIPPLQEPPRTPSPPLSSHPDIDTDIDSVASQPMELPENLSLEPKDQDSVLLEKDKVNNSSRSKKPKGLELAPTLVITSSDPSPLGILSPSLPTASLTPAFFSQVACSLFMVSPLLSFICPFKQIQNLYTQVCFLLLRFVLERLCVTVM
# Summary of the method: as §1
# [7] = molecular target: T4, ETV2 (Homo sapiens, UniProt O00321 1-342); settings: protein: recombinant; tags: N-terminal GST; dsDNA, one strand shown
# T4 sequence: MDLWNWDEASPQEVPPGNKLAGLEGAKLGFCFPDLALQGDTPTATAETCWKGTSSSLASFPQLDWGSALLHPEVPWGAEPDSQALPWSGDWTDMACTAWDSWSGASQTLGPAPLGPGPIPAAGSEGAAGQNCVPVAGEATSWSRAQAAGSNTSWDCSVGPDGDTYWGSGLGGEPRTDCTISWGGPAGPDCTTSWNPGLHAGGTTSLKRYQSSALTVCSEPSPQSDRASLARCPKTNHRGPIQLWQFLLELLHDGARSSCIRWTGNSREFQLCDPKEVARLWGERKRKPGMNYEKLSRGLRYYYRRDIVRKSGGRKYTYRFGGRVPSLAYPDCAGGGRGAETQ
# Summary of the method: as §1
# [8] = molecular target: T5, ELF3 (Homo sapiens, UniProt P78545 1-371); settings: protein: recombinant; tags: N-terminal GST; dsDNA, one strand shown
# T5 sequence: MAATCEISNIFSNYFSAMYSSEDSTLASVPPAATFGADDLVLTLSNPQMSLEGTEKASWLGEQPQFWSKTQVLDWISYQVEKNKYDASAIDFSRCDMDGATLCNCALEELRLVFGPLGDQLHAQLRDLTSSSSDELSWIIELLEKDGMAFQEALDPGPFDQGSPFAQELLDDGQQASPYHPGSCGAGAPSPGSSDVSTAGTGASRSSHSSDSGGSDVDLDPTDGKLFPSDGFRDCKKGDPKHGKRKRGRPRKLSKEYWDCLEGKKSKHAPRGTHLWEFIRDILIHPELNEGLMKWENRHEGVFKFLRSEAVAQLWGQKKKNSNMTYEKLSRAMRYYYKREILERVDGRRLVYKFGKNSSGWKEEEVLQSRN
# Summary of the method: as §1
# [9] = molecular target: CRX (Homo sapiens, UniProt O43186 1-299); settings: protein: recombinant; tags: N-terminal GST; dsDNA, one strand shown
# Sequence of CRX (O43186 whole entry): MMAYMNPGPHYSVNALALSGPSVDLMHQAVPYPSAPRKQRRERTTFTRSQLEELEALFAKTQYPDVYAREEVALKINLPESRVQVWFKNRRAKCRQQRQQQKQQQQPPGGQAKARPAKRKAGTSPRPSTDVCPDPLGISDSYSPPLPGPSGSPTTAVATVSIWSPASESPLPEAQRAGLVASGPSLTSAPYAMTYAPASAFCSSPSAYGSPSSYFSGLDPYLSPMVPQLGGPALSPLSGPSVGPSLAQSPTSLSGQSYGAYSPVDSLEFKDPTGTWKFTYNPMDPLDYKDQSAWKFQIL
# Summary of the method: as §1
# [10] = molecular target: ETV1 (Homo sapiens, UniProt P50549 1-477); settings: protein: recombinant; tags: N-terminal GST; dsDNA, one strand shown
# Sequence of ETV1 (P50549 whole entry): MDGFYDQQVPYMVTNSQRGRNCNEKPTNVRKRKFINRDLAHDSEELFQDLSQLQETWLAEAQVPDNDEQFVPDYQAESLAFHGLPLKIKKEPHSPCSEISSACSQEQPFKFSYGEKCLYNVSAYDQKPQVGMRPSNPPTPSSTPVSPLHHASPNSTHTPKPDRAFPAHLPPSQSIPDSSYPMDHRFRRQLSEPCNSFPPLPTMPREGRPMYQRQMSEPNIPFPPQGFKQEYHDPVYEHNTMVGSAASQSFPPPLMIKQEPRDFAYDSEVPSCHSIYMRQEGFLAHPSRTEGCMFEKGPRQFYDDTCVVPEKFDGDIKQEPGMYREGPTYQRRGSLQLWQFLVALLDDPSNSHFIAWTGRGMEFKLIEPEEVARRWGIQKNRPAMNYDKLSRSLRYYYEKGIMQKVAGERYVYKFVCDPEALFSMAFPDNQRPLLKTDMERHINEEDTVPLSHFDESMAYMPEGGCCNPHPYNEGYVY
# Summary of the method: as §1
# [11] = molecular target: T6, ERF (Homo sapiens, UniProt P50548 1-548); settings: protein: recombinant; tags: N-terminal GST; dsDNA, one strand shown
# T6 sequence: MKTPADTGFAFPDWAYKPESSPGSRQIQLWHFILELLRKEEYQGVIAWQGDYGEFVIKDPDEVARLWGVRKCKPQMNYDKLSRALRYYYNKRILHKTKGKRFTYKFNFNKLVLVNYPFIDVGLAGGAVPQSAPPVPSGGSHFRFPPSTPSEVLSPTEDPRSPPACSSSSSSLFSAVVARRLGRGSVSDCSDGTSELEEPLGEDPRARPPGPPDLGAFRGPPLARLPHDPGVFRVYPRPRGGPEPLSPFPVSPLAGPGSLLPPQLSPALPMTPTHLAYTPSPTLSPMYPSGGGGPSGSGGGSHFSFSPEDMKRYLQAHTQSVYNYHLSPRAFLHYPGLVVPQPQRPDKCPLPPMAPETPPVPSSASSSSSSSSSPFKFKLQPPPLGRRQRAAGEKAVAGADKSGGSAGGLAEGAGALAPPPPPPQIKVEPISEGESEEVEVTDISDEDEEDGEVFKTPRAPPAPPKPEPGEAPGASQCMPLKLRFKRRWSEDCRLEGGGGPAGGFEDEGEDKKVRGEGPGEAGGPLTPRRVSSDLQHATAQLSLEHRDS
# Summary of the method: as §1
# [12] = molecular target: T7, ETV3L (Homo sapiens, UniProt Q6ZN32 1-361); settings: protein: recombinant; tags: N-terminal GST; dsDNA, one strand shown
# T7 sequence: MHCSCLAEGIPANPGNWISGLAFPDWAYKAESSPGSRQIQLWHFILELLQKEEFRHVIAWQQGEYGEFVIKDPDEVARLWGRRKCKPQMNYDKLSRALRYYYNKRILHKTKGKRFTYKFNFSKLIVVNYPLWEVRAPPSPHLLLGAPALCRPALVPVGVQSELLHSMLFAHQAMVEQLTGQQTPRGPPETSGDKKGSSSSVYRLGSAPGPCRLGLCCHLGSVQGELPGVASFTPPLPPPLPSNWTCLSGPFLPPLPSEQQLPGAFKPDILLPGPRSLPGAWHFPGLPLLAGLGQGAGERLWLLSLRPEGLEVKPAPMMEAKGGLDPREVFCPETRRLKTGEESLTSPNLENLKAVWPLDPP
# Summary of the method: as §1
# [13] = molecular target: T8, ETS2 (Homo sapiens, UniProt P15036 1-469); settings: protein: recombinant; tags: N-terminal GST; dsDNA, one strand shown
# T8 sequence: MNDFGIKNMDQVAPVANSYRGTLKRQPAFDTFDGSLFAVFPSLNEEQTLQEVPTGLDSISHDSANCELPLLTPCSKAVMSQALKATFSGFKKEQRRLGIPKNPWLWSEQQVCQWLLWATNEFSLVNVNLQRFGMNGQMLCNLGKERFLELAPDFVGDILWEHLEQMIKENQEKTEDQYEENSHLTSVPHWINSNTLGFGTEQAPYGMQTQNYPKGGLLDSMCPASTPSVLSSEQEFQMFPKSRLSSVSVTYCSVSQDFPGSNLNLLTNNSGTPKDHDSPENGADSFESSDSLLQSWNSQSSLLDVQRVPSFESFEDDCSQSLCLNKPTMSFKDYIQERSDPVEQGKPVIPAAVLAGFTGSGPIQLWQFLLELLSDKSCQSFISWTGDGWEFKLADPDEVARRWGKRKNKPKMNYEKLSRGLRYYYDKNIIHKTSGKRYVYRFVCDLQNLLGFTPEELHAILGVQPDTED
# Summary of the method: as §1
# [14] = molecular target: T9, SPDEF (Homo sapiens, UniProt O95238 1-335); settings: protein: recombinant; tags: N-terminal GST; dsDNA, one strand shown
# T9 sequence: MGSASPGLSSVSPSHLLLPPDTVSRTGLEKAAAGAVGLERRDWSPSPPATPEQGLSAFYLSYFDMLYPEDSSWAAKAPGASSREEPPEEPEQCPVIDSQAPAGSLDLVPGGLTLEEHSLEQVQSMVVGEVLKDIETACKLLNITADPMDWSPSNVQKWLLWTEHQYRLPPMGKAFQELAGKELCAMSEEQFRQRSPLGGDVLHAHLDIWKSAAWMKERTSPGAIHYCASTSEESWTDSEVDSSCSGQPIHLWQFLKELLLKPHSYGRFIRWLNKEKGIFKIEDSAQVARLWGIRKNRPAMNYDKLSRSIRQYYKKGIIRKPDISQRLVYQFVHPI
# Summary of the method: as §1
# [15] = molecular target: T10, ETV7 (Homo sapiens, UniProt Q9Y603 1-341); settings: protein: recombinant; tags: N-terminal GST; dsDNA, one strand shown
# T10 sequence: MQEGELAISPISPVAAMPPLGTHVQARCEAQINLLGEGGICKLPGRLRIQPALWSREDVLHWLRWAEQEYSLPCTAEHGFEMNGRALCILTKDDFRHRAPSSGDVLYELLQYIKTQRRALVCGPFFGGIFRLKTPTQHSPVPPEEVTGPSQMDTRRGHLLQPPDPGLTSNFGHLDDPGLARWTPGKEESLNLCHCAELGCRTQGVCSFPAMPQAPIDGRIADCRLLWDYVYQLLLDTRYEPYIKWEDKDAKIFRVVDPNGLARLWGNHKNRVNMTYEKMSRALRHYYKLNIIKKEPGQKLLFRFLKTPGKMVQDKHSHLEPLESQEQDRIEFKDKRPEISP
# Summary of the method: as §1
# [16] = molecular target: T11, ELF5 (Homo sapiens, UniProt Q9UKW6-2 1-255); settings: protein: recombinant; tags: N-terminal GST; dsDNA, one strand shown
# T11 sequence: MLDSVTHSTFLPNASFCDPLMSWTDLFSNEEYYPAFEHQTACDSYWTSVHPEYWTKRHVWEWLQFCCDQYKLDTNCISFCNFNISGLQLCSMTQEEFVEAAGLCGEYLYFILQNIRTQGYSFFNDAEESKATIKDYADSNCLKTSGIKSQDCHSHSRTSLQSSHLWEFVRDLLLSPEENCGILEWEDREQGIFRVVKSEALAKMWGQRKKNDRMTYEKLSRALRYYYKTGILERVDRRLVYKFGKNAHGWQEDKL
# Summary of the method: as §1
# [17] = molecular target: T12, ETV3 (Homo sapiens, UniProt P41162-2 1-143); settings: protein: recombinant; tags: N-terminal GST; dsDNA, one strand shown
# T12 sequence: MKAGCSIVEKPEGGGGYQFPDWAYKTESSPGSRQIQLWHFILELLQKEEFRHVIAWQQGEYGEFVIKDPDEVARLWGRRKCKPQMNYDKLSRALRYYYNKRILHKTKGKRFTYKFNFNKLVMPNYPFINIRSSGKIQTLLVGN
# Summary of the method: as §1
# [18] = molecular target: ETV6 (Homo sapiens, UniProt P41212 1-452); settings: protein: recombinant; tags: N-terminal GST; dsDNA, one strand shown
# Sequence of ETV6 (P41212 whole entry): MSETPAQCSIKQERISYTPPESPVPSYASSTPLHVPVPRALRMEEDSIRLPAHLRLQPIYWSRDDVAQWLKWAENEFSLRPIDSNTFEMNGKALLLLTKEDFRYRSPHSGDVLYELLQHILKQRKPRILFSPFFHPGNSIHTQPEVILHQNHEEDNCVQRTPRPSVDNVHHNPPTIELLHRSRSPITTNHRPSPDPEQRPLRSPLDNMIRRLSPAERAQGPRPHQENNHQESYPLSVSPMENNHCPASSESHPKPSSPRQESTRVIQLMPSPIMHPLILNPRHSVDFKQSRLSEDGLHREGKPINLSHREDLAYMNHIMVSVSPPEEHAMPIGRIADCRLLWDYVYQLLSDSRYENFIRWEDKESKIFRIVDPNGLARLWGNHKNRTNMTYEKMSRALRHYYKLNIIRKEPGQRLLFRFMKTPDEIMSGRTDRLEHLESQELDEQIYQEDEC
# Summary of the method: as §1
sequence,measurement,setting,value
CGCCTC,binding signal,[1],"1.45 fold enrichment (6-mer frequency, TF over GST control)"
same,binding signal,[2],"1.4 fold enrichment (6-mer frequency, TF over GST control)"
same,binding signal,[3],"1.1 fold enrichment (6-mer frequency, TF over GST control)"
same,binding signal,[4],"1.33 fold enrichment (6-mer frequency, TF over GST control)"
same,binding signal,[5],"1.39 fold enrichment (6-mer frequency, TF over GST control)"
same,binding signal,[6],"1.14 fold enrichment (6-mer frequency, TF over GST control)"
same,binding signal,[7],"1.51 fold enrichment (6-mer frequency, TF over GST control)"
same,binding signal,[8],"1.49 fold enrichment (6-mer frequency, TF over GST control)"
same,binding signal,[9],"1.05 fold enrichment (6-mer frequency, TF over GST control)"
same,binding signal,[10],"1.42 fold enrichment (6-mer frequency, TF over GST control)"
same,binding signal,[11],"1.37 fold enrichment (6-mer frequency, TF over GST control)"
same,binding signal,[12],"1.49 fold enrichment (6-mer frequency, TF over GST control)"
same,binding signal,[13],"1.27 fold enrichment (6-mer frequency, TF over GST control)"
same,binding signal,[14],"1.39 fold enrichment (6-mer frequency, TF over GST control)"
same,binding signal,[15],"1.26 fold enrichment (6-mer frequency, TF over GST control)"
same,binding signal,[16],"1.43 fold enrichment (6-mer frequency, TF over GST control)"
same,binding signal,[17],"1.37 fold enrichment (6-mer frequency, TF over GST control)"
same,binding signal,[18],"1.42 fold enrichment (6-mer frequency, TF over GST control)"

# From PMC7862700, “An all-to-all approach to the identification of sequence-specific readers for epigenetic DNA modifications on cytosine”
